USP28 inh: inhibitors of human USP28 deubiquitinase; Q96RU2; purified USP28, Ub-rhodamine cleavage fluorescence, 30 min; inhibition, % at 25 µM; 47,000 compounds, 3% hits; AID 1645857
USP17 inh: inhibitors of human USP17 deubiquitinase. A8MUK1. purified USP17, Ub-rhodamine cleavage fluorescence, 3 h. inhibition, % at 50 µM. 47,000 compounds, 6.5% hits
USP8 block: inhibitors of human USP8 deubiquitinase; inhibition, % at 20 µM; 47,000 compounds, 4.2% hits; purified USP8, Ub-rhodamine cleavage fluorescence, 30 min; AID 1645853
USP10 inh: human USP10 deubiquitinase inhibition; Q14694; purified USP10, Ub-rhodamine fluorescence, 60 min; inhibition, % at 20 µM; 47,000 compounds, 1.1% hits; AID 1645856
USP30 block: blocks human USP30 ubiquitin-rhodamine cleavage | Q70CQ3 | purified USP30, Ub-rhodamine cleavage fluorescence | inhibition, % at 25 µM | 47,000 compounds, 5.3% hits | AID 1645860
Of the large screens only hits and unclear results are named; the others gave an inactive call. Most compounds without a hit are left out; they make up all but 14% or so of the library. Cut-off read from the data, not from the text of the source: active = inhibition above about 30%; inactive = the rest.

Cn1ncc2c1C(COCC1CC1)N(C(=O)c1ccncc1)CC2 (configuration not stated)	none
COCCn1c(SCC(=O)c2ccc(NC(C)=O)cc2F)nc2ccccc21	USP8 block 32
Cn1c(NC(=O)c2ccccc2Cl)c(-c2ccccn2)c(=O)c2ccccc21	none
CC(C)C(Nc1ccc(C(F)(F)F)cc1Cl)C(=O)Nc1nc2ccccc2[nH]1 (configuration not stated)	USP17 inh 40, USP30 block 37
Fc1cccc(Nc2nc(-c3ccccn3)nc3ccccc23)c1	USP17 inh 43
O=C(CSc1nc2ccccc2[nH]1)N1CCN(S(=O)(=O)/C=C/c2ccccc2)CC1	USP17 inh 36.0, USP30 block 31.1
Cc1cnc(C(=O)N2CCC3(CC2)CCN(CC2CC2)C3=O)cn1	none
Cc1cc(C)cc(-n2ccn3cc(-c4cccc(Cl)c4)nc3c2=O)c1	USP17 inh 45
Cc1cccc2nc(C(=O)N3CC(C(=O)N4CCOCC4)Oc4ccccc43)cn12 (configuration not stated)	none
CC1Oc2ccc(NC(=O)c3cccc(S(=O)(=O)N4CCc5ccccc5C4)c3)cc2NC1=O (configuration not stated)	USP17 inh 31
Cc1ccc(CN2CCCn3nc(C(=O)NCc4ccccc4C)cc3C2=O)cc1	USP17 inh 50, USP30 block 52
CC1=C[C@@H](C)[C@H]2[C@@H]3C(=O)C(Cl)(Cl)C(=O)[C@H](C)C(=O)O[C@@H](C)/C=C/C=C\[C@@H](C)[C@@H]3C=C[C@@H]2C1	none
COc1ccc(NC(=O)N2CCCC(CN3CCc4ccccc4C3)C2)cc1OC (configuration not stated)	none
Clc1ccc(-c2noc(-c3cnccn3)n2)cc1	USP30 block 31
Clc1ccc(-c2noc(CN3CCCC3c3ccccc3)n2)cc1 (configuration not stated)	none (no result: USP17 inh)
Cc1nn(-c2ccccc2)c2[nH]c(=O)c(CNC(C)c3cccs3)cc12 (configuration not stated)	USP8 block 30
CC(=O)Nc1ccc(NC(=O)Cc2csc(COc3ccc(C)cc3)n2)cc1	USP17 inh 52.2 (no result: USP28 inh, USP30 block)
COc1ccc(CCNC(=O)C(=O)c2c(C)n(C)c3ccccc23)cc1OC	USP17 inh 47.6
O=C(COc1ccc(F)cc1Br)N1CCSc2ccccc21	none
N#Cc1ccc(C(=O)Nc2cnc(N3CCCC3)nc2)cc1	none
O=C(CCc1ccccc1)Nc1ccc2c(c1)nc1n2CCN(C2CCCC2)C1	USP8 block 31
Fc1ccc(-c2cn3c4ccccc4n(Cc4ccc(Cl)cc4)c3n2)cc1	USP17 inh 46, USP8 block 62
COc1ccc(C(=O)Cn2c(=O)n(Cc3ccccc3)c(=O)c3cc(Cl)ccc32)cc1	none
Cn1c(C(=O)NCCc2ccc(S(N)(=O)=O)cc2)cc2sc(Cl)cc21	USP28 inh 41.5
Cc1cc(C)c(C#N)c(N2CCN(S(=O)(=O)Cc3ccccc3)CC2)n1	USP17 inh 45
CCCn1c2ccccc2n2c(C(C)=O)c(-c3ccccc3)nc12	none
O=C(CSc1nnc(NC(=O)C23CC4CC(CC(C4)C2)C3)s1)Nc1ccccc1F	none
Cn1c(-c2c(-c3ccccc3)n[nH]c2-c2ccccc2Cl)nc2ccccc21	USP28 inh 38
COc1ccccc1NS(=O)(=O)c1cc(NC(=O)CCC(=O)c2ccc(F)cc2)ccc1C	none
CC(C)(C)OC(=O)N1Cc2ccccc2C[C@H]1C(=O)N1CCC(C(=O)N[C@H](CC(N)=O)C(=O)O)(c2ccccc2)CC1	USP8 block 50
Nc1ncnc2sc(Nc3ccc([N+](=O)[O-])cc3)nc12	USP28 inh 33, USP17 inh 34, USP8 block 50, USP30 block 39
Cc1ccc(CN2C(=O)COc3ccccc3C2=O)cc1	USP28 inh 39
CC(C)Cn1c(N2CCNCC2)nc2c1c(=O)[nH]c(=O)n2C	USP30 block 47
COc1cccc(C(=O)Nc2cc(N3CCCS3(=O)=O)ccc2OC)c1	none
CNC(=O)c1ccccc1NC(=O)c1c(O)c2cccc3c2n(c1=O)CC3	none
CCCn1c2ccccc2n2cc(-c3ccc(-c4ccccc4)cc3)nc12	USP17 inh 34, USP8 block 81
COc1ccc(CCC(=O)NCc2nc3c(cnn3-c3ccccc3)c(=O)[nH]2)cc1	none
COc1ccc(-c2noc([C@@H]3CCCN3C3CCOCC3)n2)cn1	none
O=C(Nc1ccc(-n2cnc(C(=O)N3CCCCCC3)c2)nc1)C1CC1	none
O=C(Cc1ccccc1)Nc1oc2ccccc2c(=O)c1-c1ccc2c(c1)OCO2	USP30 block 32.0
O=S1(=O)CCN2C(c3ccc4c(c3)CCCC4)=CSC2=N1	none
COc1cc(OC)cc(-c2noc(Cn3c(=O)[nH]c4cc5c(cc4c3=O)OCO5)n2)c1	USP8 block 82.2 (no result: USP17 inh)
Cn1ccc(CN2CCc3ccccc32)cc1=O	USP8 block 51

High-throughput results as filed in PubChem BioAssay.
